High-throughput results: PubChem, several laboratories
The list is not random: actives were taken first. Their share in the collection is about 1.5%.
eIF4E 4G PPI – eIF4E–eIF4G protein interaction inhibitors, primary screen, biochemical, uHTS, TR-FRET, eIF4GI fragment; TR-FRET eIF4E-eIF4GI(517-606) binding, 2 h; AID 782, 2007; 220,000 compounds, 0.37% hits; Eukaryotic translation initiation factor 4E (Mus musculus) + Eukaryotic translation …; inhibition, % at 21.7 µM;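 active means inhibition above about 30%, limit read from the data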;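 further: 0% = full FRET control wells and 100% = background wells lacking eIF4GI fragment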
eIF4H FP inh – human eIF4H binding inhibitors, primary screen, translation initiation inhibitor project, biochemical, uHTS, fluorescence polarization; eIF4H fluorescence polarization binding assay; inhibition, % at 35 µM; 290,000 compounds, 0.94% hits; Eukaryotic translation initiation factor 4H (Homo sapiens), Q15056;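 further: calls also rest on retests at 20 µM and on dose response follow-up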
PABP polyA inh – PABP poly(A) RNA binding inhibitors, primary screen, biochemical, fluorescence polarization, uHTS; Polyadenylate-binding protein 1 (Homo sapiens), P11940; calls only at 35 µM; 290,000 compounds, 1% hits;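 further: calls also rest on retests at 20 µM and on dose response follow-up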
PABP1 MLLE inh – inhibitors of PABP1 MLLE–PAM2 peptide binding, primary screen, biochemical, fluorescence polarization, FITC-PAM2, GST-MLLE | Polyadenylate-binding protein 1 (Homo sapiens), P11940 | inhibition, % at 20 µM | 360,000 compounds, 0.36% hits | AID 588489, 2011; in the data active means inhibition above about 35%, passing the limit was not always enough;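 further: plate controls were DMSO wells with GST-MLLE for no effect and wells lacking GST-MLLE protein for full effect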
Numbers without * were called inactive; i = inactive; ? = inconclusive; . = no result given; + = active, no number; ! = repeats disagree; [ ] = another dose, or the depositor's remark. Unless noted, how the calls were made is not given here.

SMILES	eIF4E 4G PPI	eIF4H FP inh	PABP polyA inh	PABP1 MLLE inh
O=C(Nc1cccc(C(F)(F)F)c1)c1cc[n+]([O-])cc1	.	-7.7	i	-0.9
CCC(=O)Nc1ccc(C(=O)Nc2cccnc2)cc1	-3.8	51.9*	+	-11.8
Cc1ccc(NC2=C(Cl)C(=O)c3ccccc3C2=O)cc1	-0.3	-2.2	i	9.6
COc1ccc(N/C=C\C(=O)c2ccc(Br)cc2)cc1OC	1.5	71.4*	i	-91.2
O=C(NCc1ccco1)c1ccc(S(=O)(=O)N2CCOCC2)cc1	2.2	78.8*	+	26.7
O=C(COC(=O)/C=C/c1ccco1)NCc1ccco1	23.8	85.9*	i	-0.2
Oc1ccc(CNc2ccc(F)cc2)c2cccnc12	15.0	14.9	i	27.2
Cc1ccc(SCC(=O)Nc2ccc(-c3nnc(-c4ccco4)o3)cc2)cc1	-7.1	58.0*	+	8.7
COc1ccc(-n2cnnc2SCC(=O)Nc2cc(C)on2)cc1	-1.8	63.4*	+	-6.2
c1ccc2[nH]c(CSc3nc4ccccc4o3)nc2c1	-4.7	-15.1	i	34.8*
CC(N)c1csc(NC(=O)Nc2cccc(C(F)(F)F)c2)n1 (configuration not stated)	.	.	.	0.9
Cc1c(O)cc2n(c1=O)-c1ccc(Cl)cc1C2(C)C	-0.5	0.9	i	2.4
CCNC(=O)c1sc(=S)n(-c2ccc(C)cc2)c1N	8.2	-3.8	i	44.2*
CCOc1ccc(C(=O)OCC(=O)NCc2ccco2)cc1OCC	-3.5	30.1	i	-5.4
COc1ccc2c(c1)N(C)/C(=C/c1cccc[n+]1C)S2	.	-0.8	i	-137.9
COc1ccc(C(=O)O/N=C(\C)c2cnccn2)cc1	3.0	-4.5	i	5.8
COc1ccccc1CNC(=O)CN(C)S(=O)(=O)c1cccc2cccnc12	95.5*	0.5	i	4.8
CNC(=O)C1CC(=O)N(CCc2ccccc2)C(=Nc2ccc(OC)cc2)S1 (configuration not stated)	1.1	6.8	?	-24.8
CCC(=O)c1ccc(OC(=O)N2CCOCC2)cc1	.	3.6	i	-3.4
Cc1cnc(NC(=O)c2ccc(-c3nc4ccccc4s3)o2)s1	59.1*[fluorescence artefact?]	-2.5	i	-33.9
O=C(CN1C(=O)/C(=C2/SC(=S)N(CCS(=O)(=O)O)C2=O)c2ccccc21)Nc1cccc(C(F)(F)F)c1	.	.	.	14.1
CCc1ccc(NC(=S)N2CCNC(=O)C2CC(=O)OC)cc1 (configuration not stated)	0.5	0.2	+	9.5
COc1ccc(NC(=O)C2CC(=O)N/C(=N/N=C/c3ccco3)S2)cc1 (configuration not stated)	17.8	-2.9	i	7.4
COC(=O)c1ccc(NC(=O)c2cccc(C)c2[N+](=O)[O-])cc1	4.0	-0.7	i	-9.8
N#CC1=C(N)NC(=S)C(C(N)=O)C1c1ccc(Cl)cc1Cl (configuration not stated)	2.1	-2.7	i	29.2
SMILES	eIF4E 4G PPI	eIF4H FP inh	PABP polyA inh	PABP1 MLLE inh
O=C(Nc1cccnc1)c1cccs1	22.4	-12.5	i	-0.1
CCNC(=S)Nc1cccc([N+](=O)[O-])c1	1.4	2.0	i	.
CC(C)(C)c1ccc(C(=O)N2CCC2(C)C(=O)Nc2cccc3ncccc23)cc1 (configuration not stated)	.	.	.	-2.1
O=C1NC[C@H](c2ccccc2)N(CCC23CC4CC(CC(C4)C2)C3)C1=O	.	.	.	1.8
CC(C)NS(=O)(=O)c1ccc(NC(=S)NC(=O)c2cccc([N+](=O)[O-])c2)cc1	1.7	-1.2	i	48.3*
O=C(O)C1Nc2ccc(Br)cc2C2C=CCC12 (configuration not stated)	.	105.0*	+	17.9
O=C(O)c1ccc(N2C(=O)CC(SC(=NCc3ccc4c(c3)OCO4)Nc3ccccc3)C2=O)cc1 (configuration not stated)	92.3*	-2.8	i	-18.8
O=C(NC(=S)Nc1ccccc1Cl)C1CC1	.	2.3	i	40.9*
COc1ccc(NC(=S)N=Nc2c(O)[nH]c3ccccc23)cc1	-8.9	14.0	i	40.7*
CCc1ccc(N=C2NC(=O)/C(=C/c3cc(Br)c(OCC(=O)O)c(OC)c3)S2)cc1	.	81.1*	i	-16.2
Oc1ccc(CNc2ccccc2)c2cccnc12	4.2	20.3	i	41.2*
CC1CCc2c(sc(NC(=O)CCC(=O)O)c2C(=O)NC2CC2)C1 (configuration not stated)	.	-7.9	i	39.7*
CCOC(=O)c1ccc[n+](CC(=O)c2ccccc2)c1	1.6	59.0*	+	0.0
O=C(C(O)c1ccc(Br)cc1)N1CCC(Nc2ccc3[nH]ncc3c2)CC1 (configuration not stated)	.	.	.	14.2
Cc1ccc(C2CC(=O)N3CN(c4ccc(Br)cc4)CSC3=C2C#N)o1 (configuration not stated)	10.8	41.2*	+	-58.7
CC(C)(C)OC(=O)N1CCCC1C(=O)NCCc1ccccc1 (configuration not stated)	4.9	5.8	+	-151.6
Cc1ccc(CNc2nc(NCc3ccccc3)nc3ccsc23)c(C)c1	.	.	.	2.3
CCOC(=O)C1CCN(C(=O)c2[nH]c(C(F)(F)F)nc2-c2ccccc2)CC1	.	.	.	-6.7
Nc1nnc(CC(=O)N2CCCCC2)s1	45.9*	-7.4	i	15.6
O=C(O)c1ccc(N/N=C/c2ccc(F)c(F)c2)cc1	-8.1	-9.6	i	-8.3
Cc1ccc2[nH]cc(S(=O)(=O)c3ccc(C)c(C)c3)c(=O)c2c1	.	6.4	i	-3.2
Cc1ccc(C2C(C#N)=C(N)Oc3n[nH]c(-c4ccccc4)c32)o1 (configuration not stated)	-11.3	-5.0	i	-15.9
CC1CCCCN1C(=O)Cn1nnc(-c2cccnc2)n1 (configuration not stated)	-5.2	?	i	49.1*
COc1cc(NC(C)C(=O)N2CC(C)OC(C)C2)cc(OC)c1 (configuration not stated)	-1.5	?	+	1.9
